# Only some compounds are listed: those with a hit (about 2.1% of all), similar ones and a draw of the others.
# MsrA inh – inhibitors of bovine MsrA | inhibition, % at 15.5 µM | purified bovine MsrA, absorbance read-out | 360,000 compounds, 0.75% hits;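 note: 0% = vehicle wells with enzyme and 100% = reference inhibitor wells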
# bovine MsrA act – bovine methionine sulfoxide reductase A activation. purified bovine MsrA, absorbance read-out. activation, % at 10.6 µM. 360,000 compounds, 0.3% hits. AID 602163; in the data active = activation above about 7.5%;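 note: 0% = vehicle and 100% = reference activator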
# SMARCA2 act – increases SMARCA2 function in MMTV reporter cells; activation, % at 9.1 µM; MG213 cells, MMTV-luciferase reporter, dexamethasone, overnight; AID 652017; 370,000 compounds, 1% hits; in the data active = activation above about 7.8%;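 note: 0% = vehicle wells and 100% = reference activator wells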
# ABCB6 inh 2 – blocks the human ABCB6 transporter; fluorescence ratio to DMSO, % at 10 µM; 360,000 compounds, 0.19% hits; Q9NP58; K562-ABCB6 porphyrin accumulation, flow cytometry, 1 h; active compounds read low;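 active = fluorescence ratio to DMSO below 75%, the collection mean minus 3 SD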;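 note: signal is porphyrin accumulated inside mitochondria; 100% equals median channel fluorescence of DMSO control wells; lower ratio means ABCB6 inhibition with less porphyrin fluorescence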
# Target sequence (Q9NP58 whole entry, looked up): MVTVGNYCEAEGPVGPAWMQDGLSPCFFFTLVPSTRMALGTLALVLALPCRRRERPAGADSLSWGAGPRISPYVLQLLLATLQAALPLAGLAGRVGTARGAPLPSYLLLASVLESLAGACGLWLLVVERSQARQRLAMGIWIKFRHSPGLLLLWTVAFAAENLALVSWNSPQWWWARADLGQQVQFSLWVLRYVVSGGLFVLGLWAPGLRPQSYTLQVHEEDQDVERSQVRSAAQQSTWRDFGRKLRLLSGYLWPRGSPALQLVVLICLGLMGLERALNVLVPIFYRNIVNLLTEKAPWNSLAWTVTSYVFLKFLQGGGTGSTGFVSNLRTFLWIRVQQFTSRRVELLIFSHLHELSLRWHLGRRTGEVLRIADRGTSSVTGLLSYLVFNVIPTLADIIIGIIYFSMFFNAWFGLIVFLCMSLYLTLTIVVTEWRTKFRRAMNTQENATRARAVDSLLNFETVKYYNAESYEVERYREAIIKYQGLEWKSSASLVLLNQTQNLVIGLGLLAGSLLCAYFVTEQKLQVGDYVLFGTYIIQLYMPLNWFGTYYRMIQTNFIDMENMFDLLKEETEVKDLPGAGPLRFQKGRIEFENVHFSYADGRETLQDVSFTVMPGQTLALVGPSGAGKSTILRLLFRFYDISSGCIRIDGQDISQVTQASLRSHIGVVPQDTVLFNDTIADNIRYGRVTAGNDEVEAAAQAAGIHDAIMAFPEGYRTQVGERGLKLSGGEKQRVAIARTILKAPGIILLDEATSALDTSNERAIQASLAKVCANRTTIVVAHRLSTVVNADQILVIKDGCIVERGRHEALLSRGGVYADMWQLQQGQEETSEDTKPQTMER
# MsrA inh confirm – bovine MsrA inhibition, confirmed. shares compounds with MsrA inh. purified bovine MsrA, absorbance read-out. inhibition, % at 15.5 µM. 2,300 compounds, 41% hits;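 note: coupled to thioredoxin reductase with NADPH and selenocystamine and DMSO as substrate; 0% = vehicle only and 100% = full effect of reference inhibitor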
# An asterisk follows results filed as active; i = inactive; nt = not tested or not shown. Cut-off read from the data, not from the text of the source, unless noted: active = inhibition above about 4.5%; inactive = the rest.
SMILES,MsrA inh,bovine MsrA act,SMARCA2 act,ABCB6 inh 2,MsrA inh confirm
Cc1sc2nc(CN3CCCC3)nc(NCc3ccncc3)c2c1C,-0.2,-0.2,4.0,103.0,nt
O=C(NC1=C(NC2CCS(=O)(=O)C2)C(=O)c2ccccc2C1=O)c1ccccc1 (centres undefined),5.0*,-0.7,-5.6,107.0,0.6
N#C/C(=C\c1cccs1)C(=O)N1CCOCC1,1.3,-4.8,1.8,102.0,nt
COc1ccc(/C=C/C(=O)c2c(O)ccc3c(C)cc(=O)oc23)cc1,5.4*,-4.7,0.6,104.0,5.1*
Cc1ccc(-c2csc3nc(C)n(N)c(=O)c23)o1,-0.1,-5.8,0.8,98.0,nt
O=C1CCC/C1=C/Nc1ccc(Cl)cc1,6.0*,-2.7,-0.6,100.0,4.5
COc1ccc(/C=N/NC(=O)c2ccc3nc[nH]c3c2)c(OC)c1OC,5.1*,-14.4,-2.2,102.0,2.4
CCOC(=O)c1[nH]c(C)c(C(=O)OCC)c1C,-0.9,-3.0,1.5,101.0,nt
O=C(O)c1cccc(NS(=O)(=O)c2ccc3c(c2)C(=O)c2ccccc2C3=O)c1,32.6*,-1.9,1.4,95.0,25.4*
O=C(NCCCNc1ccc(C(F)(F)F)cc1[N+](=O)[O-])c1ccc(Cl)cc1,0.4,0.0,-0.9,98.0,nt
CC(C)C[C@H]1CN(CCCC[C@@H]2CNC(=O)C(=O)N2Cc2ccccc2)C(=O)C(=O)N1CCc1ccccc1,3.3,-2.6,-1.1,100.0,nt
CCOC(=O)N/N=C\C=C\c1ccc2c(c1)OCO2,7.3*,-4.5,-0.3,98.0,4.7*
Cc1cc2nc(-c3ccc(SCC(=O)Nc4ccc5c(c4)OCCO5)nc3)[nH]c2cc1C,3.1,-3.0,7.5,99.0,nt
CCOC(=O)/C(=C/c1c[nH]c2ccccc12)NC(C)=O,5.0*,0.4,-3.7,97.0,3.4
N#Cc1nc(-c2cccs2)oc1N1CCOCC1,5.1*,-4.3,-3.5,100.0,1.5
COC(=O)CCC(=O)Nc1cccc2ccccc12,-0.7,-1.8,0.3,92.0,nt
Cc1cc(NC(=O)c2ccc(NS(=O)(=O)c3ccc(F)cc3)cc2)no1,nt,nt,-4.1,nt,nt
Cc1ccn2c(C(=O)N/N=C/c3ccc(Cl)cc3)c(C)nc2c1,0.2,-3.8,2.7,100.0,nt
O=C(CN1CCN(Cc2ccccc2)CC1)N/N=C\C=C/c1ccco1,6.9*,-13.7,1.4,99.0,5.5*
CC(=O)N1Cc2ccccc2CC1C(=O)OCC(=O)c1c(N)n(C)c(=O)n(C)c1=O (centres undefined),0.6,-8.7,-1.9,99.0,nt
O=C(Nc1ccc(-c2nc3ccccc3o2)c(O)c1)c1cc(-n2cnnc2)ccc1Cl,4.8*,2.9,-7.0,93.0,0.0
Cc1nnc(Nc2ccccn2)c2ccccc12,5.5*,-5.7,1.6,99.0,1.1
O=C(N/N=C/c1cnc2ccccc2n1)c1cccc(F)c1,5.8*,-5.5,0.0,99.0,3.6
CCCCOC(=O)Nc1ccc2c(C)cc(=O)oc2c1,0.0,1.3,6.2,99.0,nt
COc1ccc(-n2c(SCC(=O)Nc3ccc(Oc4ccccc4)cc3)nnc2-c2cccnc2)cc1,nt,nt,-4.7,nt,nt
SMILES,MsrA inh,bovine MsrA act,SMARCA2 act,ABCB6 inh 2,MsrA inh confirm
COc1cccc(/C=C2\SC(N3CCC(C)CC3)=NC2=O)c1OC,5.9*,-4.3,-2.0,100.0,3.8
COc1ccc(NC(=O)CN2CCCCC2)c([N+](=O)[O-])c1,0.8,-0.4,7.1,96.0,nt
Cc1ccc2nc(-c3ccc(NC(=O)CSc4nnc(-c5cc(C)[nH]n5)n4N)cc3)sc2c1,nt,nt,1.2,nt,nt
COc1cc(C(=O)N/C(=C\c2cn(C)c3ccccc23)C(=O)NCCN2CCOCC2)cc(OC)c1OC,5.3*,-5.7,-0.5,139.0,3.7
O=C(O)c1cccc(Cn2c(Cl)c(/C=N/NC(=O)c3ccccc3)sc2=O)c1,5.7*,-4.3,2.3,101.0,5.1*
Cc1cc(C)c(S(=O)(=O)c2cccc(Cl)c2)c(Cl)n1,0.1,-11.5,-3.4,98.0,nt
Cc1c(C(=O)N2CCOCC2)sc(NC(=O)c2ccc3c(c2)OCO3)c1C#N,5.0*,-4.8,-0.6,91.0,4.0
COc1ccc(-c2cc(C#N)nc(NN)n2)cc1,1.3,-3.0,0.4,94.0,nt
COc1cccc(N=c2oc3ccccc3cc2-c2nc3ccccc3[nH]2)c1,5.2*,-3.3,5.3,99.0,1.5
CC1(C(=O)OCC(=O)Nc2ccc(C(N)=O)cc2)CC1(Cl)Cl (centres undefined),-1.3,-1.8,-3.3,102.0,nt
Cc1ccc(N=Nc2c(N)nn(-c3ccccc3)c2N)cc1,5.0*,-3.6,2.9,95.0,2.3
COc1cccc(NC(=O)Nc2c(-c3ccc(F)cc3)nc3ncccn23)c1,nt,nt,-1.3,nt,nt

# Screening data from PubChem.
